High-throughput results (PubChem BioAssay)
PGK inhibitor – qHTS Assay to Find Inhibitors of Phosphoglycerate Kinase. PGK/GAPDH coupled, Kinase-Glo luminescence, 60 min. Phosphoglycerate kinase, glycosomal (Trypanosoma brucei brucei), P07378. AID 602233, 2012. Potency, µM (highest dose often 57.5 µM), usual class: inhibitors. hit rate 0.043% among 380,000; also: nearly all actives have a fitted effect of over 60% in size
Target sequence (P07378 whole entry, looked up): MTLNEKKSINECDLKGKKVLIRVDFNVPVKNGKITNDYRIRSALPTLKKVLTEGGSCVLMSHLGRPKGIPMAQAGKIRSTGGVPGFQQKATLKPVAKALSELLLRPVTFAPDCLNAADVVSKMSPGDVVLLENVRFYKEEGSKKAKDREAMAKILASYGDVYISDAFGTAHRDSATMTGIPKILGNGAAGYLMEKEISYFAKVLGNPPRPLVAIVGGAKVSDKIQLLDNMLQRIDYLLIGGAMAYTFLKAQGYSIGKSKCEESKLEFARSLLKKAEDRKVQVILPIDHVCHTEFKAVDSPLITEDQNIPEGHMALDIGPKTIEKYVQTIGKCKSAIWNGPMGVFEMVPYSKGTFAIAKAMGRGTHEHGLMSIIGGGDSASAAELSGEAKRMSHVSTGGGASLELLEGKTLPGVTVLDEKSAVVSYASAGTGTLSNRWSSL
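Recombinant glycosomal PGK reaction used 1,3-bisphosphoglycerate generated in-well by GAPDH (100nM final) in 100mM TEA pH 7.6, 5mM MgCl2, 0.01% Tween-20. After 60 minutes at room temperature, ATP was read by Kinase-Glo Plus luminescence end-point.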
Pin1 inh – qHTS Assay to Find Inhibitors of Pin1; hit rate 0.009% among 390,000; Potency, µM (highest dose often 115 µM), actives largely listed as inhibitors; Pin1 FP peptide displacement, HiFluor488, 10 min; active = well fitted inhibition curve with a large enough effect in the polarisation, with a control signal flat, not every such curve was filed as active; inconclusive = small, poorly fitted or top-dose-only effect, or effect the other way, or a change in a side signal; inactive = no such curve, though single readings can be large or run the other way; the % refers to the polarisation
Chronic BCR inh – qHTS Assay to Find Inhibitors of Chronic Active B-Cell Receptor Signaling; ABC-DLBCL IkBa-CBG/CBR reporter, luminescence ratio, 4 h; Potency, µM (series often up to 46.1 µM), hits mostly inhibitors; hit rate 0.05% among 340,000; active = well fitted inhibition curve with a large enough effect in the signal ratio, with a control signal flat, not every such curve was filed as active; inconclusive = small, poorly fitted or top-dose-only effect, or effect the other way, or a change in a side signal; the % refers to the signal ratio
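Cell line TMD8 (human ABC DLBCL), stably expressing tet-inducible CBG68-IkBa fusion and CBR; IMDM/0.5% FBS; cpd up to 46 uM; dox induction, 4 h, 37C/5% CO2; dual luminescence; green/red ratio; MG132 control.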
ERG Ets-DNA blk – qHTS for Small Molecule Inhibitors of the ERG Ets/DNA interaction. hit rate 0.028% among 370,000. fluorescence polarization, His-ERG Ets domain / labelled DNA. Transcriptional regulator ERG (Homo sapiens), P11308. Potency, µM (titrated, usually from 76.9 µM), hits mostly inhibitors. AID 624246, 2012; active = well fitted inhibition curve with a large enough effect in the polarisation, with a control signal flat; inconclusive = small, poorly fitted or top-dose-only effect, or effect the other way, or a change in a side signal; inactive = no such curve, though single readings can be large or run the other way; the % refers to the polarisation;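 also: polarization taken with two DNA probes labelled with fluorescein and Texas red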
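His-tagged ERG Ets domain (1 uM in the protein solution; 300mM KCl, 50mM Tris-HCl, 1mM EDTA, 1mM DTT, pH 7.5) received compound, then a probe mix of 5 nM fluorescein-DNA and 100nM Texas-615-DNA. Fluorescence polarization was read for both dyes.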
Tb PFK inh-1 – qHTS Assay to Find Inhibitors of T. brucei phosphofructokinase. hit rate 0.17% among 330,000. ATP-dependent 6-phosphofructokinase (Trypanosoma brucei brucei), O15648. AID 485367, 2010. Potency, µM (titrated, usually from 57.5 µM), most hits filed as inhibitors. T. brucei PFK, ADP-Glo luminescence; also: nearly all actives have a fitted effect of over 60% in size
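In TEA buffer at pH 8.0 with 5 mM MgCl2, enzyme (1.25 nM) converted F6P (0.5 mM) and ATP (0.1 mM) for 45 min at room temperature. ADP product was read by luciferase luminescence.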
TbPFK ATP – Tb PFK orthogonal confirmatory assay using ATP depletion (Kinase-Glo Plus) as an alternative measure of Tb PFK activity: Hit Validation; shares compounds with Tb PFK inh-1; Tb PFK enzyme, ATP depletion, Kinase-Glo Plus luminescence; Potency, µM (highest dose often 57.5 µM); hit rate 47% among 1,100; AID 504636, 2011; calls by dose curve; also: nearly all actives have a fitted effect of over 60% in size
Tb PFK inh-2 – Inhibitors of T. brucei phosphofructokinase: Hit Validation; shares compounds with Tb PFK inh-1; purified T. brucei PFK, ADP-Glo luminescence, 45 min; Potency, µM (titrated, usually from 57.5 µM), hits mostly inhibitors; hit rate 41% among 1,100; also: nearly all actives have a fitted effect of over 60% in size
Large screens that a line does not name were inactive (follow-up assays come after a bar, where shown). The list is not random: actives were taken first. Their share in the collection is about 0.25%. Unless noted, calls follow the shape of the dose curve; as a rule, active = well fitted curve in the direction sought with a large enough effect; inconclusive = small, poorly fitted or top-dose-only effect, or another doubt; inactive = no such curve, though single readings can be large; an effect the other way counts as inactive or inconclusive.

COc1ccc(C2Nc3ccccc3C(=O)N2c2ccccc2F)cc1COc1ccc(NC(C)=O)cc1 (stereo unspecified)	none (no result: PGK inhibitor, Chronic BCR inh, ERG Ets-DNA blk, Tb PFK inh-1)
NC(=S)Nc1ccc(Cl)c(Cl)c1	Chronic BCR inh inconclusive
O=C(Cc1ccc(Br)cc1)Nc1cccc(S(=O)(=O)N2CCOCC2)c1	Chronic BCR inh inconclusive, Tb PFK inh-1 inconclusive | TbPFK ATP inconclusive | Tb PFK inh-2 inconclusive
Cc1cc(NS(=O)(=O)c2ccc(NC(=O)Cc3ccc(Cl)c(Cl)c3)cc2)no1	Tb PFK inh-1 1.2µM | TbPFK ATP 0.43µM | Tb PFK inh-2 0.76µM
COC(=O)c1cccc(NC(=S)Nc2ccccc2Cl)c1	Pin1 inh inconclusive, ERG Ets-DNA blk inconclusive
OCCNC(=S)Nc1ccc(Cl)c(Cl)c1	Tb PFK inh-1 inconclusive (no result: ERG Ets-DNA blk) | TbPFK ATP inconclusive | Tb PFK inh-2 inconclusive
N/C(Cc1ccc(Cl)c(Cl)c1)=N\OC(=O)c1cccs1	Tb PFK inh-1 inconclusive | TbPFK ATP 11µM | Tb PFK inh-2 inconclusive
OCCNC(=S)Nc1cc(Cl)cc(Cl)c1	none
COC(=O)c1cccc(NC(=S)Nc2ccc(Cl)c(Cl)c2)c1	PGK inhibitor inconclusive, Tb PFK inh-1 12µM | TbPFK ATP 27µM | Tb PFK inh-2 inconclusive
CC(C)(C)OC(=O)Cc1nnc(CNC(=O)c2ccccc2)s1	none (no result: PGK inhibitor, Chronic BCR inh, ERG Ets-DNA blk, Tb PFK inh-1)
Cn1c2cc(S(C)=O)sc2c2cnn(Cc3cccc(O)c3)c(=O)c21 (stereo unspecified)	none (no result: PGK inhibitor, Chronic BCR inh, ERG Ets-DNA blk, Tb PFK inh-1)
N/C(=N\OC(=O)c1cccs1)C1(c2ccc(Cl)cc2Cl)CC1	Chronic BCR inh inconclusive
C=CCNC(=S)Nc1ccc(OC(=O)Nc2ccc(Cl)c(Cl)c2)cc1	Chronic BCR inh inconclusive, Tb PFK inh-1 13µM | TbPFK ATP 21µM | Tb PFK inh-2 27µM
Cc1cc(NC(=O)COC(=O)CSCc2ccc(Cl)c(Cl)c2)no1	Chronic BCR inh inconclusive, Tb PFK inh-1 inconclusive | TbPFK ATP inconclusive | Tb PFK inh-2 inconclusive
NS(=O)(=O)c1ccc(CNC(=S)Nc2ccc(Cl)c(Cl)c2)cc1	Tb PFK inh-1 inconclusive | TbPFK ATP inconclusive | Tb PFK inh-2 inconclusive
Cc1cccc(C)c1NC(=S)Nc1ccc(Cl)c(Cl)c1	Tb PFK inh-1 21µM | TbPFK ATP inconclusive | Tb PFK inh-2 inactive
NS(=O)(=O)c1cccc(NC(=O)Cc2ccc(Cl)c(Cl)c2)c1	Tb PFK inh-1 6µM | TbPFK ATP 3µM | Tb PFK inh-2 11µM
Cc1ccc(CC(=O)Nc2cccc(S(=O)(=O)N3CCOCC3)c2)cc1	none
CC(=O)OCC(NC(=O)C(Cc1ccccc1)NC(=O)OC(C)(C)C)C1OC(n2cc(C)c(=O)[nH]c2=O)C(OC(C)=O)C1OC(C)=O (stereo unspecified)	none (no result: PGK inhibitor, Chronic BCR inh, ERG Ets-DNA blk, Tb PFK inh-1)
